# Screens from PubChem BioAssay.
# TDP1 cell CPT: DT40-hTDP1 cell growth loss with CPT | chicken DT40 Tdp1-/-;hTDP1 cells + 20 nM CPT, ATP luminescence, 48 h | Potency, µM (series often up to 46.2 µM), for inactives: at the highest dose activity change, negative = growth inhibition, actives largely listed as inhibitors | 420,000 tested, 12% active; further: potency means the concentration at half of the fitted maximal effect; nearly all actives have a fitted effect of over 55% in size
#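 Cell growth measured by CellTiter-Glo luminescence after a minimum 48 h, 37 C compound exposure with 20 nM CPT in Tdp1-knockout DT40 cells stably expressing hTDP1, seeded 400/well; qHTS titration format.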
# DT40 TDP1 no CPT: qHTS for Inhibitors of human tyrosyl-DNA phosphodiesterase 1 (TDP1): qHTS in cells in absence of CPT; DT40 Tdp1-/- hTDP1 cells, no CPT, ATP luminescence, 48 h; Potency, µM (series often up to 46.2 µM), without a hit: top-dose activity change, negative = growth inhibition, usual class: inhibitors; 420,000 tested, 15% active; AID 686978, 2013; further: potency means the concentration at half of the fitted maximal effect; nearly all actives have a fitted effect of over 55% in size
#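 Stably hTDP1-transfected Tdp1-null chicken DT40 cells were treated with library compounds minus camptothecin and grown for at least 48 hr at 37 °C, after which cellular ATP was quantified by luminescence.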
# 12-LOX inh: ALOX12 (human) lipoxygenase inhibition | 580,000 tested, 1.1% active | Potency, µM (highest dose often 108 µM), without a hit: at the highest dose activity change, negative = inhibition, usual class: inhibitors | purified 12hLO, xylenol orange hydroperoxide absorbance | P18054; further: potency means the concentration at half of the fitted maximal effect
#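 Purified human 12hLO at 150 nM in 25 mM Hepes, 0.01% Triton X-100, pH 7.0, preincubated 15 min at room temperature with compound. Reaction started with 40 uM arachidonic acid, 30 min at room temperature. Hydroperoxide measured by Fe-xylenol orange, 573/405 nm absorbance ratio.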
# HT1080NT lethal: kills 2HG-producing HT-1080-NT fibrosarcoma cells | HT-1080-NT fibrosarcoma viability, CellTiter-Glo ATP luminescence, 48 h | Potency, µM (doses to about 46.1 µM), inactives show at the top dose activity, negative = less viability, hits mostly cytotoxic | 360,000 tested, 1.6% active;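 further: NT is the 2HG producing partner of a matched IDH1 knockdown line; potency means the concentration at half of the fitted maximal effect; 0% = DMSO-treated cells and -100% = media-only wells without cells; nearly all actives have a fitted effect of over 55% in size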
#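 Toxicity toward the 2HG-producing NT line was scored as %Activity, normalised to DMSO and no-cell wells, from CellTiter-Glo luminescence after 48 hours' treatment.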
# HT1080 IDH1KD tx: HT-1080 IDH1 knockdown cell toxicity (counter line). HT-1080 IDH1 knockdown viability, ATP luminescence, 48 h. Potency, µM (doses to about 46.1 µM), without a hit: at the top dose activity, negative = toxicity, most hits filed as cytotoxic. 360,000 tested, 2% active;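 further: potency means the concentration at half of the fitted maximal effect; 0% = DMSO wells and -100% = cell-free medium wells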
#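 In this qHTS, HT-1080 cells depleted of IDH1 are exposed for 48 h at 37 °C to compound titrations. Toxicity is scored from CellTiter-Glo luminescence, with DMSO as full viability and medium alone as none.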
# IL-1B inflam inh: inflammasome signaling inhibition, IL-1 beta readout; THP-1 LPS/ATP IL-1B secretion, AlphaLISA, 16 h; stronger effect = lower value; activity change, % at 57.5 µM; 360,000 tested, 4.7% active; in the data active means activity change below about -50%; inconclusive means mostly about -30% to -49%
#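 THP-1 cells pretreated 1 hr with compounds (up to 57.5 uM final), then stimulated with LPS (250 ng/mL final) plus ATP (1.25 mM final); secreted IL-1B measured by AlphaLISA after 16 hr, decreased signal indicating inhibition.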
# An asterisk follows results filed as active; ? = inconclusive; / = not tested or not shown; [ ] = dose if it differs, or a comment. This excerpt belongs to a sample that is enriched for hits. Unless noted, the call rests on the fitted dose curve; in most records, active means well fitted curve in the direction sought with a large enough effect; inconclusive means small, poorly fitted or top-dose-only effect, or another doubt; inactive means no such curve, though single readings can be large; an effect the other way counts as inactive or inconclusive. Unless noted, on the % scale 0 is the no-effect control and ±100 the full control effect.
SMILES,TDP1 cell CPT,DT40 TDP1 no CPT,12-LOX inh,HT1080NT lethal,HT1080 IDH1KD tx,IL-1B inflam inh
O=C1/C(=C/c2cccnc2)CC/C1=C\c1cccnc1,?,?,6%,-21%,-9%,-87*
CCCCn1nnnc1SCC(=O)c1cc(Cl)ccc1OC,-16%,-15%,10%[57.4 µM],8%,11%,-57*
O=C(OCc1cccc([N+](=O)[O-])c1)c1cccnc1Cl,-2%,-5%,-18%,10%,29%,-18
Cc1ccc2cc(C#N)c(N3CCCN(C(=S)NCCCN(C)C)CC3)nc2c1,16µM*,15µM*,?,21µM*,21µM*,?
Cn1c(=O)c2ncn(CC(=O)Nc3cccc(-c4nc5ccccc5s4)c3)c2n(C)c1=O,15µM*,15µM*,2%,?,-2%,39
Cc1cc(C(=O)CN2CCCC2)c(C)n1-c1ccc(Cl)cc1,?,?,96%,-13%,-4%,-14
Cc1ccc(-c2nc3ccc(Br)cn3c2CC(C)(C)C)cc1,?,12µM*,?,3%,4%,4
Cc1cccc(NC(=O)CC2CC3CCC2C3)c1 (centres undefined),/,/,2%,/,/,/
CC(=O)c1cn(CC(=O)NCC2CCC(C(=O)O)CC2)c2ccccc12 (centres undefined),/,/,-5%,/,/,/
Cc1ccc2c(Cl)c(C(=O)NCc3cccnc3)sc2c1,-29%,-10%,-5%,-2%,1%,-21
COC(=O)COc1ccc(-c2nccc(-c3ccc(Br)cc3)n2)cc1,21µM*,?,6%,?,26%,-3
CC(C)C(=O)Nc1c(C(=O)N2CCN(c3ncccn3)CC2)oc2ccccc12,-23%,-11%,4%,29%,1%,-11
COCCCNC(=O)c1ccc(-c2nc3ccccc3nc2-c2ccccc2)cc1,?,23µM*,274%,-3%,0%,-9
O=C(Nc1nc2cc3c(cc2s1)OCCO3)C1=COCCO1,23µM*,?,?,15µM*,13µM*,-53*
O=C(Nc1ccccc1)c1ccccc1CCc1ccccc1,?,-27%,10%,7%,-2%,-1
COc1ccc(Cc2nc3ccc(C(=O)NCc4cc(C)no4)cc3o2)cc1OC,?,?,-4%,-9%,-3%,25
NC(=O)CNC(=O)C1=C[C@@H](NC(=O)c2ccc(F)c(Cl)c2)[C@@H](O)[C@H](O)C1,/,/,7%[176 µM],/,/,/
CCOC(=O)c1c(S(=O)(=O)N2CCCCC2C)c(C)n(C)c1C (centres undefined),?,10µM*,13%,10%,-2%,26
COc1ccc(CSC(=N)N)cc1[N+](=O)[O-],23µM*,23µM*,211%,-6%,-7%,-60*
O=S(=O)(NCC1CCCO1)c1ccc(-c2ccc(S(=O)(=O)NCC3CCCO3)cc2)cc1 (centres undefined),0.65µM*,1.8µM*,-14%,-10%,-29%,-2
O=C(NC1CC1)C(NCc1ccc(F)cc1)c1ccc(F)cc1 (centres undefined),/,/,15%,/,/,/
COc1cccc(OC)c1OCCNC[C@@H]1COc2ccccc2O1,27µM*,27µM*,?,/,/,/
COc1c(C)cc(C(O)c2ncc(-c3cccc4ccccc34)[nH]2)cc1C (centres undefined),21µM*,18µM*,-1%,?,?,59
CCOC(=O)c1c(C(=O)OCC)c(C)n(CCc2ccc(OC)c(OC)c2)c1C,23µM*,?,-1%,8%,5%,1
CCCN1CCCCC12Cc1ccccc1CN(C(=O)C1CCCC1)C2 (centres undefined),/,/,41%,/,/,/
CCOC(=O)c1c2n(c3c(NCc4ccccc4)ncnc13)CCCC2,?,21µM*,0%,-21%,-19%,-26
CCOC(=O)c1[nH]c2c(c1Cc1ccccc1OC)C(=O)CC(c1ccc(OC)cc1)C2 (centres undefined),?,23µM*,7%,/,/,/
COc1ccc(N2CCN(c3oc(-c4ccc(OC)c(OC)c4)nc3C#N)CC2)cc1,?,18µM*,0%,8%,3%,-7
O=C(CSc1nc2c([nH]c3ccccc32)c(=O)n1-c1ccccc1)Nc1ccc(Cl)c(Cl)c1,8.2µM*,10µM*,-28%,/,/,/
